According to PubChem BioAssay:
Activity calls are given as the source filed them. Rule as the data show it, unless noted: active = response above about 15%; inactive = the rest.

Key:
[1] = reduced mouse 2C T cell binding to pMHC/ICAM-1 vesicles – MLPCN validation set, flow cytometry, LFA-1/ICAM-1 modulator project, pilot screen (AID 2523;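 active = response below a set limit, under 55% cells CD8-positive and vesicle-bound, and CD8 cells' 90th-percentile brightness under 279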;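 as to vesicle binding response: mean PE anti-B7-1 fluorescence of CD8+ cells relative to row control; 100% = QL9-loaded vesicles with DMSO vehicle in the same plate row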); conditions: 2C mouse CD8+ T cells, at 7 µM, stronger effect = lower value; double positive events: measured here: CD8+/vesicle+ event percentage
[2] = target: Integrin beta-1 (Homo sapiens) + Integrin alpha-4 (Homo sapiens) (UniProt P13612+P05556); experiment: alpha4beta1 integrin LIBS antibody binding reduction – U937 cells, HUTS-21 mAb, flow cytometry, validation set, VLA-4 allosteric modulator project, pilot screen (AID 2674;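 active = inhibition above 50%, about 3 SD of the validation set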;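 also: antibody binding induced by the VLA-4 ligand LDV present at three times its Kd; 0% = LDV ligand with antibody and no compound and 100% = antibody without LDV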); conditions: HUTS-21 LIBS mAb binding, at 6.7 µM, stronger effect = higher value, binding induced by LDV ligand
Integrin beta-1 (Homo sapiens) + Integrin alpha-4 (Homo sapiens), sequence (P05556 whole entry, looked up): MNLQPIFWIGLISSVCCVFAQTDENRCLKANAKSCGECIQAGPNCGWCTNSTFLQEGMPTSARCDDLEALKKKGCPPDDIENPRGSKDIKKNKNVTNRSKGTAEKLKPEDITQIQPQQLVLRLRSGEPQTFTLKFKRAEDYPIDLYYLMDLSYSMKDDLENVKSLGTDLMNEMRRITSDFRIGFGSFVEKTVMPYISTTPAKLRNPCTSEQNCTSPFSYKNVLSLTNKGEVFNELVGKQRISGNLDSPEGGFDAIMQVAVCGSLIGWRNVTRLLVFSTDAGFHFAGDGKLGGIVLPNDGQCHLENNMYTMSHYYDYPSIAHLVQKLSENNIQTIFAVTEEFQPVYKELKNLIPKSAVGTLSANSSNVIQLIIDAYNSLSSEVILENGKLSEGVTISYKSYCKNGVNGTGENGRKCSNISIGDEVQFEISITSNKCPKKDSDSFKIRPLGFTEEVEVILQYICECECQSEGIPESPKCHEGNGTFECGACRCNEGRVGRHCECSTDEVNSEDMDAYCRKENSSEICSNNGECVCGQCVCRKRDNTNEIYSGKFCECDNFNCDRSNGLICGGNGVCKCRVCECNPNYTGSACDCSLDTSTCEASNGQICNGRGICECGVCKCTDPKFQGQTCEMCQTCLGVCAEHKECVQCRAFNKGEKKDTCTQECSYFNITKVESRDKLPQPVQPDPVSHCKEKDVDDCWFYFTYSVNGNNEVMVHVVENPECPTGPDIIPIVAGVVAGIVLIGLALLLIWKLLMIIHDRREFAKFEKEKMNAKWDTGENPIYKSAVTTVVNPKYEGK
Integrin beta-1 (Homo sapiens) + Integrin alpha-4 (Homo sapiens), sequence (P13612 whole entry, looked up): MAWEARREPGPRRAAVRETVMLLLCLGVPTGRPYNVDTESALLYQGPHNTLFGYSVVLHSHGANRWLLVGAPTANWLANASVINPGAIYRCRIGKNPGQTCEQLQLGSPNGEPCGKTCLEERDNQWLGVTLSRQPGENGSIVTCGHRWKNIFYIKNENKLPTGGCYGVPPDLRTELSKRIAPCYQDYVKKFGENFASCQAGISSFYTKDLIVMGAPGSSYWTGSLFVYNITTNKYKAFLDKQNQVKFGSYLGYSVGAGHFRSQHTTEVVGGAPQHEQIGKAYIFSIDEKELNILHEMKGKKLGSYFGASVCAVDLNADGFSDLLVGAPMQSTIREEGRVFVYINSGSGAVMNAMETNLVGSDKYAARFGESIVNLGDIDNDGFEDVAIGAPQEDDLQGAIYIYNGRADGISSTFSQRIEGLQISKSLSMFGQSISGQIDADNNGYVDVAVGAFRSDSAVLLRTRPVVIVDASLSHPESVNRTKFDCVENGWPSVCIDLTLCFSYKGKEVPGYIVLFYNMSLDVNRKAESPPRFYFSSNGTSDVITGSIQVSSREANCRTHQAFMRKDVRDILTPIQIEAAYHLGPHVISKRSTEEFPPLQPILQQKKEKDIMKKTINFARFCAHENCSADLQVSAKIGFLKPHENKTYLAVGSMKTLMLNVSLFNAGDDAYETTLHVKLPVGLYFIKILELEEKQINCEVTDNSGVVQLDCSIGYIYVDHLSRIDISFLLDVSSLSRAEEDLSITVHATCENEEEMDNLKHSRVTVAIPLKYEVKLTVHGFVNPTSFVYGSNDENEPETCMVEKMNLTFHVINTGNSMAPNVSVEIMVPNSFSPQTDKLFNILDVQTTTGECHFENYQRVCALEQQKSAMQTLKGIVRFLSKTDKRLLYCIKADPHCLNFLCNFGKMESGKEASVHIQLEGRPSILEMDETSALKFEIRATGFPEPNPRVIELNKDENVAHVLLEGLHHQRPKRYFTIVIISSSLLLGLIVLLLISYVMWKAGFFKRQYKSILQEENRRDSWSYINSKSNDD

[3] = calorie-restriction mimetic ROS inhibitors, yeast – validation compound set, pilot screen (AID 2706;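 active = superoxide response below 65% of plate, a cut near 3 SD across the whole screen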;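 also: yeast exposed to compound for one week at 30 degrees C before staining; 100% = mean of all compound wells on the same plate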); conditions: S. cerevisiae aging, superoxide DHE fluorescence; at 10 µM, stronger effect = lower value
[4] = target: Beta-adrenergic receptor kinase 1 (Homo sapiens) (UniProt P25098); experiment: GRK2 binders displacing RNA aptamer, biochemical, validation, human GRK2, bead flow cytometry (AID 488806;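 active = aptamer binding inhibition above 30%, about 3 SD of noise from non-fluorescent compounds; inactive = inhibition at or below 30%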); conditions: bead-bound GRK2, FAM-aptamer displacement, at 10 µM, stronger effect = higher value
Beta-adrenergic receptor kinase 1 (Homo sapiens), sequence (P25098 whole entry, looked up): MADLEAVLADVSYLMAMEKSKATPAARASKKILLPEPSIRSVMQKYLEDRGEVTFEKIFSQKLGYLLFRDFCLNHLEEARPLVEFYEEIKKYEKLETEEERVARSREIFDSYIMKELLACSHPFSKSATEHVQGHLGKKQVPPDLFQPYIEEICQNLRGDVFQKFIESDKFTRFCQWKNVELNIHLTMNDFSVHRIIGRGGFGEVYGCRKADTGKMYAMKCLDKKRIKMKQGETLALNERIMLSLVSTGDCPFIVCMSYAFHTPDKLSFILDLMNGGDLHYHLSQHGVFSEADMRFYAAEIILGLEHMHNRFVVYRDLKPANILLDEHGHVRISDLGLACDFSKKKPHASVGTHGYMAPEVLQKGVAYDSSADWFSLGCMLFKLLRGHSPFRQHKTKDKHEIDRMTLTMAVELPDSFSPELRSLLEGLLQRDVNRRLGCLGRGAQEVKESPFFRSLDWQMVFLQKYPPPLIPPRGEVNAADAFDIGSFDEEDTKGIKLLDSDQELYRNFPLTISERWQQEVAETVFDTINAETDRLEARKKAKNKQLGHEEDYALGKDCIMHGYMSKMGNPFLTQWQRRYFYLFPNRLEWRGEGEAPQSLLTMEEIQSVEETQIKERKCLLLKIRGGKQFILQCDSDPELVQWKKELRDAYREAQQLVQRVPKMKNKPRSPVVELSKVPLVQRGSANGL

[5] = target: Beta-2 adrenergic receptor (Homo sapiens) (UniProt P07550); experiment: agonist-induced loss of surface beta2AR – cell-based, FAP fluorogen, flow cytometry, validation set, pilot screen (AID 504459;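 active = percent response above 42, roughly 3 SD of non-fluorescent test compounds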;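 also: agonist-driven loss of surface beta2AR via internalization measured by FAP dye flow cytometry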); conditions: Am2.2-beta2AR cells, at 10 µM, stronger effect = higher value
Beta-2 adrenergic receptor (Homo sapiens), sequence (P07550 whole entry, looked up): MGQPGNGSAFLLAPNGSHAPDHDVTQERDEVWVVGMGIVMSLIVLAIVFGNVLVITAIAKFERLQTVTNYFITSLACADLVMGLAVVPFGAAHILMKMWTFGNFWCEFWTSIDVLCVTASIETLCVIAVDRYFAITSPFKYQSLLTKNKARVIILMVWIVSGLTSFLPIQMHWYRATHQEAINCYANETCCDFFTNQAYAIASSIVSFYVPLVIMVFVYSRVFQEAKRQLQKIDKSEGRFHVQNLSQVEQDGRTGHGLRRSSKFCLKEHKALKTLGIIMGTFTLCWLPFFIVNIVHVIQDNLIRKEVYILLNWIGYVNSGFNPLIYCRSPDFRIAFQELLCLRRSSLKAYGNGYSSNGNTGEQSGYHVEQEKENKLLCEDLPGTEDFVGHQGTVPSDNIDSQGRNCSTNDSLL

[6] = target: AP-2 complex subunit beta (Homo sapiens) (UniProt P63010); experiment: beta-arrestin/AP2 interaction blockers – biochemical, validation set, GST-AP2 beads, flow cytometry, pilot screen (AID 504541;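 active = inhibition above 54%, about 3 SD of non-fluorescent compounds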;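 also: AP2 carries R879A mutation and is captured from E. coli lysate; bead-bound FITC arrestin peptide fluorescence measuring arrestin peptide binding to AP2; 0% = DMSO wells and 100% = excess unlabeled arrestin peptide control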); conditions: FITC arrestin peptide, at 10 µM, stronger effect = higher value, AP2 beta2 appendage fragment, R879A mutant
AP-2 complex subunit beta (Homo sapiens), sequence (P63010 whole entry, looked up, the tested form may be a part, one chain of several): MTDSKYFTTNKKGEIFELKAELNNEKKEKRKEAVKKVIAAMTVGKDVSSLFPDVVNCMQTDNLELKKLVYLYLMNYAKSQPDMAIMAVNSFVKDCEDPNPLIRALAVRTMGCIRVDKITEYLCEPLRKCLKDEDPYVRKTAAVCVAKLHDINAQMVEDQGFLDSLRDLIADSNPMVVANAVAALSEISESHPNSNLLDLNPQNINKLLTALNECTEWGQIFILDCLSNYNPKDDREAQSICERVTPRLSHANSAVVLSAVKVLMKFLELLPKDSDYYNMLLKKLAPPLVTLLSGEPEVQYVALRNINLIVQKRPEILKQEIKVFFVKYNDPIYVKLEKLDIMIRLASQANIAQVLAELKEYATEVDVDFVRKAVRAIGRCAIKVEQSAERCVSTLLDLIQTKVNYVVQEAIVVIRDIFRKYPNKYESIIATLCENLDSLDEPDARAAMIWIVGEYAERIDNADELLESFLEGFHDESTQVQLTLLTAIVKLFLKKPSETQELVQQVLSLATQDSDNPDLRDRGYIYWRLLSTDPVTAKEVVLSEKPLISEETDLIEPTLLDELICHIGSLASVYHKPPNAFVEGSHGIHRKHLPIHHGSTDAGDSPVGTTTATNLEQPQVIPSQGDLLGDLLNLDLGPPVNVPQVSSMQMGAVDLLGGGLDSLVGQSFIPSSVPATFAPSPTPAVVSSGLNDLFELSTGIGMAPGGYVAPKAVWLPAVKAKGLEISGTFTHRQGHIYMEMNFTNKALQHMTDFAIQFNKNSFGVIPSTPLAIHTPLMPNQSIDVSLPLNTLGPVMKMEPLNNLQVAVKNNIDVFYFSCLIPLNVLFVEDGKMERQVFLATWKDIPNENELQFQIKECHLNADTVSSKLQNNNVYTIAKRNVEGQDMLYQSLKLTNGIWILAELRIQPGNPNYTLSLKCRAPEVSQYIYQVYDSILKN

[7] = cytosolic pH regulators acting via V-ATPase – S. cerevisiae, pHLuorin, HTS validation (AID 504600); conditions: V-ATPase proton transport, at 10 µM, stronger effect = higher value;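 also: plate controls were DMSO for no effect and reference compound for full effect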
[8] = test system: anti-desmoglein-3 scFv antibody binding to human DSG3; experiment: blockers of pathogenic pemphigus antibody–desmoglein-3 binding – biochemical, validation compound set, bead-based, flow cytometry, pilot screen (AID 588368;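 active = binding below the plate cutoff, the plate median minus 3 SD, with a reading above zero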;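 also: signal is the median channel fluorescence of bead-bound GFP antibody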); conditions: Protein G beads, DSG3-Fc, scFv-GFP binding, at 10 µM, stronger effect = lower value
[9] = Nile Red efflux blockade in pump-expressing yeast – validation compound set, multiplex, phenotypic, pilot screen (AID 588506;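 active = efflux inhibition above 0.42, the validation set average plus 4 SD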;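 also: Nile Red retained in cells so higher fluorescence means more efflux inhibition; 0 = negative control wells and 1 = enniatin B 25 µM full block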); conditions: S. cerevisiae pump-expressing triplex, Nile Red efflux flow cytometry; at 10 µM; stronger effect = higher value; the pumps come from Candida albicans
[10] = target: ATP-binding cassette sub-family B member 6 (Homo sapiens) (UniProt Q9NP58); experiment: blockers of ABCB6-driven porphyrin uptake – K562-ABCB6 cells, flow cytometry, validation set, pilot screen (AID 588550;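 active = inhibition above the screen-wide mean plus 3 SD, about 51%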;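 also: 0% = DMSO wells and 100% = benzethonium chloride 70 µM positive control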); conditions: K562-ABCB6 porphyrin accumulation, 1 h, at 10 µM, stronger effect = higher value
ATP-binding cassette sub-family B member 6 (Homo sapiens), sequence (Q9NP58 whole entry, looked up): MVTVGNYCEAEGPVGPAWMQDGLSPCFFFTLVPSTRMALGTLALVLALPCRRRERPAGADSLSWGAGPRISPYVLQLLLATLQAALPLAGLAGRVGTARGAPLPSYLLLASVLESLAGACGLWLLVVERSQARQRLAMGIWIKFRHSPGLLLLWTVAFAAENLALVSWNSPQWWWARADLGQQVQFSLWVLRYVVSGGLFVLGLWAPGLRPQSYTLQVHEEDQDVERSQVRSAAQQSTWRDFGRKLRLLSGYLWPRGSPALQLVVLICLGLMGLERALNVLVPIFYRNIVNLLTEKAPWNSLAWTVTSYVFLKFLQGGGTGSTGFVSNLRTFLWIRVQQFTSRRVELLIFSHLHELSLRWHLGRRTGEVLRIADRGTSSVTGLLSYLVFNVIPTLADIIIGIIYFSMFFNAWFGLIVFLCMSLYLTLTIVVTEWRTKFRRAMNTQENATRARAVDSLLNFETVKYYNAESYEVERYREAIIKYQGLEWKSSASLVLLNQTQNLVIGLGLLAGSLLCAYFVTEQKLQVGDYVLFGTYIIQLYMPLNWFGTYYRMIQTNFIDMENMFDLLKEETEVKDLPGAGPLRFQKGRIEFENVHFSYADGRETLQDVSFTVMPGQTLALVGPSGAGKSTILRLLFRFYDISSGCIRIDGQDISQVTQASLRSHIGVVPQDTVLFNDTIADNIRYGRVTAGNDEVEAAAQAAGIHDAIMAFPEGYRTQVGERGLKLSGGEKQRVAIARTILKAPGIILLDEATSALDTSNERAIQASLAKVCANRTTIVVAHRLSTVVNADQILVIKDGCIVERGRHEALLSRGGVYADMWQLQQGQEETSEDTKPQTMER

[11] = AML differentiation inducers, ER-HoxA9 marrow cells – cell-based, GFP/MAC1 double positive, flow cytometry, validation set, primary screen (AID 588685;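 active = differentiation response of at least 50%, scaled between solvent and reference control, from cells with both markers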;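 also: compound exposure lasts four days before antibody staining and flow analysis; 0% = DMSO wells and 100% = 5 µM fulvestrant positive control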); conditions: stronger effect = higher value, normalized: vehicle 0, fulvestrant 100

COc1ccc(CCN=C(N)C(C)c2ccccc2)cc1OC (stereo not given)
62.6%: double positive events [1]
inactive: vesicle binding response [1] 238% | inhibition [2] 5.69% | superoxide response (% of plate) [3] 93.8% | aptamer binding inhibition [4] 4% | response [5] -11.2% | inhibition [6] -6.07% | response [7] -1.3% | binding (% of control) [8] 97.3% | efflux inhibition (fraction of control) [9] -0.04 | inhibition [10] 5% | differentiation response [11] 7.82%

COc1cc([C@@H]2c3cc4c(cc3[C@H](O)[C@H]3COC(=O)[C@H]23)OCO4)cc(OC)c1OC
63.2%: double positive events [1]
active: response [7] 21%
inactive: vesicle binding response [1] 180% | inhibition [2] 38.9% | superoxide response (% of plate) [3] 99.1% | aptamer binding inhibition [4] 7% | response [5] 22.7% | inhibition [6] -1.6% | binding (% of control) [8] 102% | efflux inhibition (fraction of control) [9] -0.13 | inhibition [10] 7% | differentiation response [11] -0.06%

CNCCc1ccccn1
60%: double positive events [1]
inactive: vesicle binding response [1] 212% | inhibition [2] 15.1% | superoxide response (% of plate) [3] 122% | aptamer binding inhibition [4] -6% | response [5] -19.8% | inhibition [6] -12.3% | response [7] -10.1% | binding (% of control) [8] 100% | efflux inhibition (fraction of control) [9] 0 | inhibition [10] 1% | differentiation response [11] 2.89%

CCN(CC)CCNC(=O)c1cc(S(C)(=O)=O)ccc1OC
inactive: vesicle binding response [1] 219% | inhibition [2] -1.79% | superoxide response (% of plate) [3] 88.3% | aptamer binding inhibition [4] 4% | response [5] 4.46% | inhibition [6] -1.05% | response [7] 4.62% | binding (% of control) [8] 101% | efflux inhibition (fraction of control) [9] -0.28 | inhibition [10] 5% | differentiation response [11] -5.6%
58.8%: double positive events [1]

COc1cc2c(cc1OC)C1(CCCCC1)CN(C)C2
57.3%: double positive events [1]
inactive: vesicle binding response [1] 258% | inhibition [2] 16% | superoxide response (% of plate) [3] 103% | aptamer binding inhibition [4] 5% | response [5] 5.44% | inhibition [6] 4.18% | response [7] 1.68% | binding (% of control) [8] 89% | efflux inhibition (fraction of control) [9] 0.12 | inhibition [10] -22% | differentiation response [11] 4%

Cc1oc(/C=N/NC(=O)CC2(C)OCCO2)cc1Br
inactive: vesicle binding response [1] 93.4% | inhibition [2] 4.27% | superoxide response (% of plate) [3] 107% | aptamer binding inhibition [4] -3% | response [5] 4.99% | inhibition [6] 0.64% | binding (% of control) [8] 104% | efflux inhibition (fraction of control) [9] -0.245 | inhibition [10] 18% | differentiation response [11] -0.18%
60.6%: double positive events [1]
active: response [7] 68.3%

COc1ccc2c(CCNC(=O)c3ccc([N+](=O)[O-])cc3)c[nH]c2c1
56.1%: double positive events [1]
inactive: vesicle binding response [1] 210% | inhibition [2] -5.89% | superoxide response (% of plate) [3] 105% | aptamer binding inhibition [4] 3% | response [5] 7.52% | inhibition [6] -2.03% | response [7] -0.21% | binding (% of control) [8] 101% | efflux inhibition (fraction of control) [9] -0.03 | inhibition [10] 4% | differentiation response [11] -21.6%

COc1ccc(CCNC(=O)CC(c2ccccc2)c2cccc(C)c2O)cc1OC (stereo not given)
inactive: vesicle binding response [1] 190% | inhibition [2] 16.2% | superoxide response (% of plate) [3] 96.3% | aptamer binding inhibition [4] 1% | response [5] 5.7% | inhibition [6] -1.67% | response [7] 1.13% | binding (% of control) [8] 101% | efflux inhibition (fraction of control) [9] -0.46 | inhibition [10] 10% | differentiation response [11] -3.28%
62.6%: double positive events [1]

CCN(Cc1cnn(C)c1)Cc1nc(C(c2ccccc2)c2ccccc2)no1
61.8%: double positive events [1]
inactive: vesicle binding response [1] 168% | inhibition [2] 7.4% | superoxide response (% of plate) [3] 120% | aptamer binding inhibition [4] -5% | response [5] -21.6% | inhibition [6] -13.6% | response [7] -8.11% | binding (% of control) [8] 98.8% | efflux inhibition (fraction of control) [9] -0.04 | inhibition [10] 1% | differentiation response [11] 16.7%

CCOCc1cc(C)[nH]c(=O)c1C#N
inactive: vesicle binding response [1] 225% | inhibition [2] 3.67% | superoxide response (% of plate) [3] 98.3% | aptamer binding inhibition [4] 2% | response [5] 1.78% | inhibition [6] -6.13% | response [7] 1.03% | binding (% of control) [8] 102% | efflux inhibition (fraction of control) [9] -0.21 | inhibition [10] 7% | differentiation response [11] -4%
60.2%: double positive events [1]

COc1ccc(/C=C\C(=O)c2c(O)ccc3c(C)cc(=O)oc23)cc1OC
active: inhibition [6] 60.6%
60.8%: double positive events [1]
inactive: vesicle binding response [1] 182% | inhibition [2] 14.2% | superoxide response (% of plate) [3] 94.3% | aptamer binding inhibition [4] 1% | response [5] 16.8% | response [7] -0.16% | binding (% of control) [8] 106% | efflux inhibition (fraction of control) [9] 0.29 | inhibition [10] -4% | differentiation response [11] -1.05%

CN1CCN(CCCN2c3ccccc3Sc3ccc(C(F)(F)F)cc32)CC1
64.7%: double positive events [1]
inactive: vesicle binding response [1] 215% | superoxide response (% of plate) [3] 80.3% | aptamer binding inhibition [4] -2% | response [5] 23.7% | inhibition [6] 1.45% | binding (% of control) [8] 109% | efflux inhibition (fraction of control) [9] 0 | inhibition [10] 8% | differentiation response [11] 7.82%
active: inhibition [2] 57.6% | response [7] 24.5%

CN(C)CCN(Cc1cccs1)c1ccccn1
inactive: vesicle binding response [1] 165% | inhibition [2] 13.8% | superoxide response (% of plate) [3] 113% | aptamer binding inhibition [4] 2% | inhibition [6] -17.1% | response [7] 8.75% | binding (% of control) [8] 101% | efflux inhibition (fraction of control) [9] 0.18 | inhibition [10] 8% | differentiation response [11] -21.2%
52.7%: double positive events [1]
